IL1B secr inh = inflammasome signaling inhibition, IL-1 beta readout. THP-1 LPS/ATP IL-1B secretion, AlphaLISA, 16 h; stronger effect = lower value. 360,000 tested, 4.7% active. activity change, % at 57.5 µM; in the data active means activity change below about -50%; inconclusive means mostly about -30% to -49%
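THP-1 cells pretreated 1 hr with compounds (up to 57.5 uM final), then stimulated with LPS (250 ng/mL final) plus ATP (1.25 mM final); secreted IL-1B measured by AlphaLISA after 16 hr, decreased signal indicating inhibition.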
TDP1 cell CPT = growth inhibition of DT40 Tdp1-/-;hTDP1 cells with camptothecin (screen for TDP1 inhibitors); chicken DT40 Tdp1-/-;hTDP1 cells + 20 nM CPT, ATP luminescence, 48 h; Potency, µM (doses to about 46.2 µM), for inactives: top-dose activity change, negative = growth inhibition, hits mostly inhibitors; 420,000 tested, 12% active; further: potency means the concentration at half of the fitted maximal effect; nearly all actives have a fitted effect of over 55% in size
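Chicken DT40 Tdp1-/- cells complemented with human TDP1, 400 cells/well, exposed to compounds plus 20 nM camptothecin for at least 48 h at 37 C; viability read as ATP content by CellTiter-Glo luminescence.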
Six1-Eya2 inh = Six1/Eya2 interaction inhibition; AID 651725; AlphaScreen GST-Six1/His-Eya2 binding, biochemical; stronger effect = lower value; 360,000 tested, 0.56% active; activity change, % (test concentration not listed); in the data active means activity change below about -65%; inconclusive means mostly about -30% to -63%
Target sequence (O00167 whole entry, looked up): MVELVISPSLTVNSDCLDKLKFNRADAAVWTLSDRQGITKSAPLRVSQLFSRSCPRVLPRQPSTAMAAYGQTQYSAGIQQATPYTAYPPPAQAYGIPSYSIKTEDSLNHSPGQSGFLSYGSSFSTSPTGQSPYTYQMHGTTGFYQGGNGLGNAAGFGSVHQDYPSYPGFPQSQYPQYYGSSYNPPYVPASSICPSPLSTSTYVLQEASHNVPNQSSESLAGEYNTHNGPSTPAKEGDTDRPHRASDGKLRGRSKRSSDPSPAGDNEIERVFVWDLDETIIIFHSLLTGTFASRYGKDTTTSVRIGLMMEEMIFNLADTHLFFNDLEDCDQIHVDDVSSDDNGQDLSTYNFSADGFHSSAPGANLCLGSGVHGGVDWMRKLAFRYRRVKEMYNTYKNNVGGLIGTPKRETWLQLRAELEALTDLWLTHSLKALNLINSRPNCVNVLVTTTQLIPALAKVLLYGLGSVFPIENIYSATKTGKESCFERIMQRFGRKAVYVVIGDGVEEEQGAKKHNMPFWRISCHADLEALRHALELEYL
Target sequence (Q15475 whole entry, looked up): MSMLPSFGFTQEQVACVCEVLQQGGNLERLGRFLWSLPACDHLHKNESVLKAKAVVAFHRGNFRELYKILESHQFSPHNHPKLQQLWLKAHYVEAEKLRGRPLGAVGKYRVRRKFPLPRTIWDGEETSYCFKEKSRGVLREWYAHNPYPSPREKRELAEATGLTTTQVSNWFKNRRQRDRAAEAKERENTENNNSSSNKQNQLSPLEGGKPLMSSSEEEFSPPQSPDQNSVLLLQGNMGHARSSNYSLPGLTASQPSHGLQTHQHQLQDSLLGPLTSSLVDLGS
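AlphaScreen with GST-Six1 and His-Eya2 (5X mix: 250 nM and 500 nM), glutathione donor and nickel acceptor beads; buffer 50 mM Tris pH 8.0, 300 mM NaCl, 1 mM TCEP; 1 h at 37 C in the dark.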
CtBP-E1A inh = inhibitors of CtBP/E1A interaction | AlphaScreen GST-E1A/His-CtBP binding, 1536-well; stronger effect = lower value | activity change, % (concentration not given with the values) | 340,000 tested, 0.49% active; in the data active means activity change below about -65%; inconclusive means mostly about -30% to -63%
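Protein mix (5X: 125 nM each GST-E1A, His-CtBP) was incubated with pinned compound 2 h at 37 deg C in dark, in 50 mM Tris pH 8.0 buffer with 300 mM NaCl. Glutathione donor and nickel acceptor beads followed; AlphaScreen signal read after 1 h.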
DT40 TDP1 no CPT = qHTS for Inhibitors of human tyrosyl-DNA phosphodiesterase 1 (TDP1): qHTS in cells in absence of CPT; 420,000 tested, 15% active; DT40 Tdp1-/- hTDP1 cells, no CPT, ATP luminescence, 48 h; Potency, µM (doses to about 46.2 µM), for inactives: top-dose activity change, negative = growth inhibition, hits mostly inhibitors; further: potency means the concentration at half of the fitted maximal effect; nearly all actives have a fitted effect of over 55% in size
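Compound effects on proliferation are scored in DT40 Tdp1-/-;hTDP1 cells in the absence of CPT. ATP levels (CellTiter-Glo luminescence) are recorded after a ≥48 hr, 37 °C incubation.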
TDP1 inh = blocks human tyrosyl-DNA phosphodiesterase 1; Q9NUW8; recombinant TDP1, AlphaScreen DNA substrate cleavage; Potency, µM (titrated, usually from 130 µM), for inactives: at the top dose activity change, negative = inhibition, actives largely listed as inhibitors; 350,000 tested, 0.28% active; AID 485290; further: potency means the concentration at half of the fitted maximal effect; nearly all actives have a fitted effect of over 40% in size
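AlphaScreen read-out: signal falls as enzyme removes the 3' tyrosine-FITC from a 5'-biotinylated DNA oligo (15 nM, 5 min, RT). Enzyme was E. coli-made recombinant Tdp1 at 1 nM, exposed to compound for 15 min beforehand; beads 10 ug/ml, 10 min.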
Active calls of the source: *; ? = inconclusive; · = no result given; [ ] = dose if it differs, or a comment. Sampled rows, rich in hits. Any-hit rate of the full collection: about 18%. Unless noted, the call rests on the fitted dose curve; in most records, active means well fitted curve in the direction sought with a large enough effect; inconclusive means small, poorly fitted or top-dose-only effect, or another doubt; inactive means no such curve, though single readings can be large; an effect the other way counts as inactive or inconclusive. On the % scale 0 is the no-effect control and ±100 the full control effect.

SMILES	IL1B secr inh	TDP1 cell CPT	Six1-Eya2 inh	CtBP-E1A inh	DT40 TDP1 no CPT	TDP1 inh
CCn1cc(S(=O)(=O)c2cc(C)cc(C)c2)c(=O)c2cc(F)c(N3CCCCC3)cc21	·	?	·	·	21µM*	-4%
O=C(N/N=C/c1cc(Br)ccc1OC(=O)c1ccc(Br)cc1)c1ccncc1	113	4.6µM*	-79*	-91*	6.5µM*	·
CNC(=O)CSc1nc2cc(S(=O)(=O)Nc3ccccc3OC)ccc2o1	30	1%	14	0	-14%	10%
COc1ccc(CCn2c(C(C)C)nc3oc4ccccc4c(=O)c3c2=O)cc1	-8	?	-6	-9	29µM*	0%
C=C1/C(=C\C=C2/CCC[C@]3(C)[C@@H]([C@H](C)CCCC(C)(C)O)CC[C@@H]23)C[C@@H](O)C[C@@H]1O	·	·	·	·	·	2%
Cc1ccc(/C=C2\SC(N3CCCC3)=NC2=O)cc1	·	·	·	·	·	2%
COc1ccc(C2CC(=O)N(Cc3cccc(C)c3)c3c2c(C)nn3-c2nc(C)cc(C)n2)c(OC)c1 (configuration not stated)	·	?	·	·	?	5%
CCc1ccccc1NC(=O)Nc1ccc2c(c1)N(CC)C(=O)c1ccccc1S2	·	8.2µM*	·	·	15µM*	6%
COc1ccc(NC(=O)c2cc(-c3ccco3)on2)cc1OC	-16	-5%	-10	-8	-29%	3%
CCCCN(C)c1c(C)nc2ccc(C(=O)NCCOc3ccc(OC)cc3)cn12	-13	13µM*	-14	-8	18µM*	·
COc1ccc(-c2ccc(-c3cc(=O)oc4cc(C)cc(C)c34)cc2)cc1	·	·	·	·	·	-6%
COc1cc(C)c(S(=O)(=O)NCCCn2ccnc2)cc1C	32	15µM*	-1	3	18µM*	5%
CC(C)c1ccc(NC(=O)Nc2nc(C(N)COCc3ccccc3)cs2)cc1 (configuration not stated)	?	16µM*	-13	-11	15µM*	·
CCN1CCN(C(=O)C23CCC(C)(C(=O)C2Br)C3(C)C)CC1 (configuration not stated)	0	-23%	5	·	?	-3%
O=C(Cn1nc(-c2ccccc2)ccc1=O)N1CCOCC1	7	13%	1	10	-19%	·
CCOc1ccccc1NC(=O)c1c(NCc2sccc2C)sc2c1CCCCC2	·	8.2µM*	·	·	15µM*	6%
COc1ccc(C)cc1NC(=O)Nc1cc(C(=O)NCc2ccc(C)cc2)ccc1N1CCCC1	·	?	·	·	?	1%
COc1cc(NC(=O)c2cc(C)nc3ccccc23)cc(OC)c1OC	26	-16%	-1	4	-7%	5%
C[C@H](NS(=O)(=O)c1ccccc1F)C(=O)OCC(=O)N1CCc2ccccc21	10	-6%	6	-2	-1%	2%
N#Cc1cccc(S(=O)(=O)N2CCN(c3ccnc4cc(Cl)ccc34)CC2)c1	-16	12µM*	-6	1	12µM*	2%
CN(C)c1ncc(C2=C(Cl)C(=O)C(N3CCCC3)=C(Cl)C2=O)s1	-104*	0.92µM*	?	-24	1.2µM*	·
Cc1ccc(S(=O)(=O)N(Cc2ccccc2)Cc2ccco2)cc1	2	9.2µM*	16	14	?	3%
Cc1cc(NS(=O)(=O)c2ccc(NC(=O)CCCOc3ccccc3)cc2)no1	13	-20%	1	1	-2%	1%
CN(CCc1ccccc1)C(CCc1ccccc1)C(=O)Nc1ccc2c(c1)OCCO2 (configuration not stated)	11	?	-5	-10	?	·
CC1(C)CC(=O)C=C(c2ccc(-c3cnc4ccccc4c3)cc2)C1=O	-4	?	-4	0	23µM*	·
SMILES	IL1B secr inh	TDP1 cell CPT	Six1-Eya2 inh	CtBP-E1A inh	DT40 TDP1 no CPT	TDP1 inh
Cc1cc(N)n2ncc(-c3ccc(Cl)cc3)c2n1	-14	18µM*	25	0	?	5%
COCCNC(=O)COc1cc(=O)n(C)c2ccccc12	-18	-7%	10	-2	1%	1%
CN1CCN(S(=O)(=O)c2ccc(NC(=O)c3ccc([N+](=O)[O-])cc3)cc2)CC1	-11	?	21	-10	-25%	·
CCOc1ccc(CCN2C(=O)C(=O)N([C@@H](Cc3ccccc3)CN3CCC[C@@H]3CN3C(=O)C(=O)NC[C@@H]3Cc3ccc(O)cc3)C[C@@H]2Cc2ccccc2)cc1	3	-5%	6	0	11%	·
COc1cc(SSc2cc(OC)cc([N+](=O)[O-])c2N)c(N)c([N+](=O)[O-])c1	-77*	4.6µM*	-27	·	4.1µM*	·
CCc1cc(SC#N)ccc1N	-102*	-25%	11	-20	?	9%
CN(CC(=O)Nc1ccc(OC(F)(F)F)cc1)C1CCCCC1	?	?	8	9	-11%	·
CCS(=O)(=O)c1ncc(N(Cc2ccccc2)Cc2ccco2)c(C(=O)Nc2ccccc2C)n1	·	-18%	·	·	-23%	-3%
CCCC(=O)N(c1ccc2oc(=O)sc2c1)S(=O)(=O)c1ccccc1	-5	?	-13	?	21µM*	12%
COc1ccc(N(C)S(=O)(=O)c2cccc3cccnc23)c(OC)c1	22	?	-6	-4	18µM*	-2%
CC(=O)N1c2ccc(S(=O)(=O)N3CCC(C(=O)N4CCC(C)CC4)CC3)cc2CC1C (configuration not stated)	?	?	0	-7	?	4%
CN(Cc1ccccc1)C(=O)c1[nH]cnc1C(=O)Nc1ccon1	27	4%	-3	4	-3%	0%

High-throughput results deposited in PubChem by National Center for Advancing Translational Sciences (NCATS).
